# Laboratory results from PubChem BioAssay AID2073 (Sanford-Burnham Center for Chemical Genomics, 2009).
# Among all 290,000 compounds or so, about 570 (0.2%) were called active. Not shown: some 1% with an inconclusive outcome. No stated cut-off is given here; in the data, active means inhibition mostly above about 51% (no sharp cut-off); inconclusive means no clear call, values can overlap the other calls; inactive means mostly below about 53%. Shown is part of a subset that was picked to be rich in actives.
# Molecular target: Voltage-dependent N-type calcium channel subunit alpha-1B (Homo sapiens) (UniProt Q00975)
# Sequence (Q00975 whole entry, looked up): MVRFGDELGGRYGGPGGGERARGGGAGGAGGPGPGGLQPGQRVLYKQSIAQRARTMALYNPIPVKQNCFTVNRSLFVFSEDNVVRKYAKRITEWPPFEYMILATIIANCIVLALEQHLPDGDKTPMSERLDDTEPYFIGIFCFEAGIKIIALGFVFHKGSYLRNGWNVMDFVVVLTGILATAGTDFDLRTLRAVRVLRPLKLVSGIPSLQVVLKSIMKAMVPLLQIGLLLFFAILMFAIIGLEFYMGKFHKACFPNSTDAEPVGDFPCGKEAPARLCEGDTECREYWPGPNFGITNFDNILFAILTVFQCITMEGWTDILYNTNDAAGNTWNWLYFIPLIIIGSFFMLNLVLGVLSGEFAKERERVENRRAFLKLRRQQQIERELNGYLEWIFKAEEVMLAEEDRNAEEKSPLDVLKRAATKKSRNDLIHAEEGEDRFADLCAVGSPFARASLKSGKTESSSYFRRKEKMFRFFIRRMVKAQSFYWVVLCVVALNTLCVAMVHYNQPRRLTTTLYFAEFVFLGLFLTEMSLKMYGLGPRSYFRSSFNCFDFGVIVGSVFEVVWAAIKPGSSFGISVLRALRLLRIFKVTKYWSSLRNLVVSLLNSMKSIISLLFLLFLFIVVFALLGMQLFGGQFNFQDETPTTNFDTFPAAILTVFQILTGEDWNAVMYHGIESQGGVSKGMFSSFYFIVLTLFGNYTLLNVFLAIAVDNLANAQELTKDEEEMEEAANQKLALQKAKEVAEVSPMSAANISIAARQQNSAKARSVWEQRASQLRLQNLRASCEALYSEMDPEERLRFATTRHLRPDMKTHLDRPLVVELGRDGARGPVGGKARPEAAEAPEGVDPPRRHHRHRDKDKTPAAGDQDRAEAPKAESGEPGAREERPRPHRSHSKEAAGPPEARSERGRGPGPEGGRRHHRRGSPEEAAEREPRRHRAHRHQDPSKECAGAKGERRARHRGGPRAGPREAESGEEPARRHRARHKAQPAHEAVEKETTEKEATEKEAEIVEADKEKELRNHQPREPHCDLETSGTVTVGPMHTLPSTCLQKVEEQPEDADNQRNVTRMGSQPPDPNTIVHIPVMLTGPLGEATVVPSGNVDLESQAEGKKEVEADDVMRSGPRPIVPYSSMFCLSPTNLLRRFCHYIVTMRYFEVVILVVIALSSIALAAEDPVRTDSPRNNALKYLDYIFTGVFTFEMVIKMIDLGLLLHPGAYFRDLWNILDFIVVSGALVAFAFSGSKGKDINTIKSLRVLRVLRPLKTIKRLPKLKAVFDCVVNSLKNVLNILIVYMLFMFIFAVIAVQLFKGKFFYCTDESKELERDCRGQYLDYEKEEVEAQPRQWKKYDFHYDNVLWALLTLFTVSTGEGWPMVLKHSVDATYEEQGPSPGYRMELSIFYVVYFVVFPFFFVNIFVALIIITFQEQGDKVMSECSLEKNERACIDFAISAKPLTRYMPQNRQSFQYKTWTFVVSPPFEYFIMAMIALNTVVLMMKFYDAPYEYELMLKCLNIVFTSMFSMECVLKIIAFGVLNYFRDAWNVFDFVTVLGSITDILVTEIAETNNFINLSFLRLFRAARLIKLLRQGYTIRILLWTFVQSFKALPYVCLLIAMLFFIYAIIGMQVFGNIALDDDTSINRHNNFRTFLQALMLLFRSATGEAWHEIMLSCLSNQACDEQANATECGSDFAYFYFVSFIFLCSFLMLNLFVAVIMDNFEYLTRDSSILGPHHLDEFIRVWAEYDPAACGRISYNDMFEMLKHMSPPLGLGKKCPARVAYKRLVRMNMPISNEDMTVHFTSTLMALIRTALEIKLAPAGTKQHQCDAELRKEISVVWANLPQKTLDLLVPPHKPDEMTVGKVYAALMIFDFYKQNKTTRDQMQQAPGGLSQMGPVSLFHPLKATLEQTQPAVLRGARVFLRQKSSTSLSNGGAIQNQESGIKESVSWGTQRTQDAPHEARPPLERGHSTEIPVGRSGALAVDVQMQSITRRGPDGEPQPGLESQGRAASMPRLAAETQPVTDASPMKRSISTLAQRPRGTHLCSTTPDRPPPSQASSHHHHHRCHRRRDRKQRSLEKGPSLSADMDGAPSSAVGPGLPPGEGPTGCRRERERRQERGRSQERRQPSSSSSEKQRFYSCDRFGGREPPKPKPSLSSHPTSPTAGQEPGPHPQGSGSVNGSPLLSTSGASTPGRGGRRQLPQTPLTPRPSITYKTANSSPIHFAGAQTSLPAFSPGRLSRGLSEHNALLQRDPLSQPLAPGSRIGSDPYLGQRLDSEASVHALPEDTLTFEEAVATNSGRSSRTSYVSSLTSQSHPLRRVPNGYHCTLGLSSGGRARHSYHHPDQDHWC
# Experiment: disruptors of CaV2.2 binding to Mint1 – biochemical, HTRF (AID 2073)
# Settings: HTRF protein-protein interaction, Mint1-CaV2.2, at 20 µM, stronger effect = higher value
# [1] = measured here: average of repeat tests
SMILES,inhibition,inhibition [1] [%]
Cc1ccc(N2C(=O)C3C4CC(=O)C(c5ccccc54)C3C2=O)cc1C (centres undefined),-1.5% (inactive),
CCOC(=O)c1c(-c2ccccc2)oc2ccc(OC(C)=O)cc12,7.9% (inactive),
CN1CCN(C(CC(=O)Nc2cccc(O)c2)C(=O)O)CC1 (centres undefined),0.5% (inactive),
CC(C)c1ccc(OCC(O)CN2CCCC2)cc1 (centres undefined),-4.2% (inactive),
CSc1cccc(NC(=O)c2cc(S(=O)(=O)N3CCCC3)cn2C)c1,8.5% (inactive),
O=C(CN1CCCCCC1=O)N1CCN(S(=O)(=O)c2cccs2)CC1,14.5% (inactive),
CCCOC(=O)/C(=C\C=C\c1ccccc1)NC(=O)c1ccccc1,-6.3% (inactive),
Cn1c(=S)[nH]c(=O)c2ncc(=O)[nH]c21,-1.9% (inactive),
Cc1ccc(/C=C/C(=O)Nc2ccc(O)c3c(=O)cc(-c4ccccc4Cl)oc23)cc1,13% (inactive),
Cc1oc(-c2ccccc2F)nc1CS(=O)(=O)CC(=O)N1CCCCCC1,-4.2% (inactive),
CC(=O)c1sc(NC(=O)CCN2C(=O)c3ccccc3C2=O)nc1C,14.5% (inactive),
COC(=O)c1c(C)oc(C)c1S(=O)(=O)N(Cc1ccccc1)C(C)C,-16.1% (inactive),
COc1cccc(C(=O)Nc2ccc3c(c2)C(=O)NC3=O)c1,11.6% (inactive),
CN(N)c1nc(-c2ccccc2)cc(-c2ccccc2)n1,-4.2% (inactive),
CNC(=O)CCn1nc(-c2ccc(C)cc2)c2ccccc2c1=O,-2.1% (inactive),
O=C(CNC(=O)c1ccc(Cl)cc1)N/N=C/C=C/c1ccccc1,2.8% (inactive),
O=C(Nc1ccc2nc(-c3ccco3)c(-c3ccco3)nc2c1)N1CCN(c2ccccn2)CC1,84.9% (active),
CN1CCN(c2ccccc2NC(=O)c2ccc3c(c2)OCCO3)CC1,8.9% (inactive),
O=C(OCc1nnc(-c2ccc(Cl)cc2)o1)c1ccncc1,7.7% (inactive),
Cc1c(NC(=O)C2(C)CCCCC2)c(=O)n(-c2ccccc2)n1C,-0.1% (inactive),
CC(C)CC(=O)N1CC(C)N(C(=O)CC(C)C)CC1C (centres undefined),4.2% (inactive),
COCCCNC(=O)c1cccn2c(=O)c3cc4ccccc4cc3nc12,-3.3% (inactive),
COc1ccc(CCc2nnc(CCC(=O)NCc3ccc4ncccc4c3)o2)cc1,-2.5% (inactive),
C[C@H]1[C@H](C)CC[C@]2(C(=O)O)CC[C@]3(C)C(=CC[C@@H]4[C@@]5(C)CC[C@H](O)C(C)(C)[C@@H]5CC[C@]43C)[C@H]12,41.1% (inactive),
NC(=S)n1[nH]c(-c2ccc([N+](=O)[O-])cc2)c(N=Nc2ccccc2[N+](=O)[O-])c1=O,69.4% (inactive),20.6

SMILES,inhibition,inhibition [1] [%]
Cc1ccc(S(=O)(=O)N2CCN(S(=O)(=O)c3ccccc3)C2)cc1,-0.6% (inactive),
O=C(O)Cn1nnnc1-c1ccc(F)cc1,0% (inactive),
N/C(=N\C(=S)Nc1ccccc1)c1ccccc1,5.2% (inactive),
O=C(O)C1Nc2c(Cl)cc(Cl)cc2C2C=CCC12 (centres undefined),51.5% (active),
CCCSc1nc(N2CCOCC2)c2c(c1C#N)CC(C)(C)SC2,0.4% (inactive),
Cc1cccc(C)c1-n1c(C)nn(CC2CC2)c1=O,-5.7% (inactive),
Brc1ccc(/C=C/C=N/Nc2nc3ccccc3s2)cc1,5.3% (inactive),
Nc1c(C(=O)NCC2CCCO2)sc2nc3c(c(-c4ccco4)c12)CC/C3=C\c1ccco1 (centres undefined),86.1% (active),
O=C(O)C(Cc1c[nH]c2ccccc12)NS(=O)(=O)c1ccc(Br)cc1 (centres undefined),-0.4% (inactive),
O=C(COC(=O)c1cccs1)NCc1ccco1,-0.7% (inactive),
O=C(/C=C/c1ccccc1)N1CCN(S(=O)(=O)c2ccc(F)cc2)CC1,-4.1% (inactive),
COc1ccc(OC)c(C2CC(=O)N3CN(c4cccc(Cl)c4)CSC3=C2C#N)c1 (centres undefined),37.5% (inactive),
O=C(/C=C/c1ccco1)c1ccc(NC(=O)C23CC4CC(CC(C4)C2)C3)cc1,67.9% (active),
Cc1ccc(C2=CSC3=NNC4(CCCCC4)NN23)cc1,8.9% (inactive),
CCOC(=O)C1CCN(C(=O)CN(c2ccc3c(c2)OCCO3)S(C)(=O)=O)CC1,-9.6% (inactive),
O=Cc1cnc(N2CCOCC2)nc1,6.2% (inactive),
Cc1cc2nc3c(=O)n(CCc4ccccc4)c(=O)[nH]c3nc2cc1N,36.3% (inactive),
COc1ccc(CCNC(=O)C(CC(C)C)NC(N)=O)cc1 (centres undefined),4.9% (inactive),
Nc1ccc2nc(-c3cccc(-c4nc5ccc(N)cc5[nH]4)c3)[nH]c2c1,46.7% (inactive),
CNC(=S)NNC(=O)c1c(C)nc2cc(C)ccn12,0.7% (inactive),
COc1ccc(N=C2NC(=O)/C(=C\c3ccco3)S2)cc1,81.2% (active),
CCc1c(C(C)S(=O)(=O)c2ccccc2)[nH]c(=O)n1CC (centres undefined),-7.8% (inactive),
CCOC(=O)c1c(O)cc(C)cc1Nc1ccccc1,14.3% (inactive),
Cc1ccc(NS(=O)(=O)c2cc([N+](=O)[O-])ccc2N/N=C/c2sc(N3CCOCC3)nc2-c2ccccc2)c(C)c1,31.1% (inactive),
COc1cc(/C=C/c2ccc3cccc(O)c3n2)ccc1O,21.1% (inactive),

SMILES,inhibition,inhibition [1] [%]
CCOc1ccc(/C=c2\sc3nc(-c4ccco4)nn3c2=O)cc1OCC,31.7% (inactive),
O=C(COc1ccc(Cl)cc1Cl)c1ccc[nH]1,21.1% (inactive),
CCn1c(O)c(/C=C/C=C/C=Nc2ccccc2)sc1=S,1.5% (inactive),
Cc1ccn2c(Nc3ccccc3C)c(-c3ccccn3)nc2c1,15% (inactive),
Cc1ccc(N=Cc2nc(-c3ccc(C)cc3)oc2O)cc1,17.5% (inactive),
Cc1c(C(=O)/C=C/c2cccs2)oc2ccc(F)cc12,-6.1% (inactive),
COc1ccc(OC)c(NC(=O)CCC(=O)N(Cc2ccc(OC)c(OC)c2)c2nccs2)c1,0.5% (inactive),
CCN1C(=O)/C(=C/C=C2/Sc3ccccc3N2CCO)SC1=S,38.4% (inactive),
COc1ccccc1N=Cc1c(C)c(C#N)c2[nH]c3ccccc3n2c1=O,71.7% (active),
O=C(Nc1cccc(Cl)c1)Nc1nnc(-c2ccncc2)s1,56.2% (active),
COCCCN1C(=O)C(=O)/C(=C(/O)c2ccc(S(=O)(=O)N3CCCCC3)cc2)C1c1ccc(O)cc1 (centres undefined),2% (inactive),
Cc1cccc(N/N=C2/COC(C)(C)CC2=O)c1,4.2% (inactive),
O=C(N/N=C/c1sc(N2CCOCC2)nc1-c1ccccc1)c1cccc(S(=O)(=O)N2CCCC2)c1,51.1% (active),
CCn1cc(CN2CCCC(C(=O)c3ccc(-c4ccccc4)c(F)c3)C2)cn1 (centres undefined),6.5% (inactive),
COc1cc(/C=C2\SC(=N)N(c3ccc4c(c3)OCO4)C2=O)cc(OC)c1O,-8.5% (inactive),
COc1cc(/C=C2\SC(=Nc3ccccc3)N(CCc3c[nH]c4ccccc34)C2=O)ccc1OC(C)C(=O)O (centres undefined),6.2% (inactive),
O=C(Nc1ccc(-c2nc3ccccc3o2)cc1)c1ccc2c(c1)OCO2,66.2% (active),
CCOC(=O)CCCCCN1C(=O)c2cccc3cccc(c23)C1=O,-9.7% (inactive),
CN(C)S(=O)(=O)c1cccc(NC(=O)c2ccncc2)c1,8.6% (inactive),
CC(=O)Cn1cnc2c(sc3nc(C)cc(C)c32)c1=O,-5.8% (inactive),
O=C(Nc1ccc2c(c1)nc1n2CCN(C2CCCCC2)C1)NC1CCCCC1,11.3% (inactive),
Nc1cc([N+](=O)[O-])ccc1O,2.9% (inactive),
Cc1cc(C)c2nc(-c3ccccn3)cc(C(=O)Nc3ccc(S(=O)(=O)Nc4onc(C)c4C)cc3)c2c1,51% (active),52.5
CC(=O)c1cccc(NC(=O)NNC(=O)c2ccc(-c3ccccc3)cc2)c1,22.1% (inactive),
OCCN1CCN(c2ncnc3c2sc2nc(N4CCOCC4)c4c(c23)CCC4)CC1,3.4% (inactive),

SMILES,inhibition,inhibition [1] [%]
O=C(NCCc1c[nH]c2ccccc12)C(F)(F)C(F)F,-6.3% (inactive),
O=c1c(Cl)nc2cc(Cl)ccc2n1CCNc1ncc(C(F)(F)F)cc1Cl,-81.2% (inactive),
Cc1ccc(N=C2NC(=O)/C(=C/C=C/c3ccco3)S2)cc1C,76% (active),
COc1ccc(/C=C2\SC(=N)N(c3nccs3)C2=O)cc1OC,20.5% (inactive),
CC(=O)Nc1ccc2c(c1)nc1n2CCN(C2CCCCC2)C1,30.1% (inactive),
O=C(O)CC/C(=C\c1ccc(Cl)c([N+](=O)[O-])c1)c1nc2ccccc2s1,6.1% (inactive),
O=C(COC(=O)/C=C/c1ccco1)NCc1ccco1,53.7% (active),
CCOC(=O)c1sc(NC(=O)CCCCCN2C(=O)c3cccc4cccc(c34)C2=O)nc1C,52.5% (active),
CCCCP(=O)(CCCC)Cc1ccccc1,-0.8% (inactive),
Nc1cc(Cl)ccc1C(=O)OCC(=O)N1CCOCC1,7.5% (inactive),
Cc1nn(C)c(Cl)c1CN1CCC(CO)(CC2CCCCO2)CC1 (centres undefined),6.5% (inactive),
O=C(Nc1ccc2c(c1)OCCO2)c1cccc(Br)c1,-4.4% (inactive),
O=C(NN1C(=O)C2C3C=CC(C3)C2C1=O)c1ccncc1 (centres undefined),5.7% (inactive),
CCOC(=O)c1ccc2c(c1)C1C=CCC1C(C(=O)O)N2 (centres undefined),31% (inactive),
CC(C)C(C(=O)O)N1C(=O)/C(=C/C=C/c2ccco2)SC1=S (centres undefined),49.5% (inactive),
CCCNC(=O)Cn1sc2nc(C)cc(C)c2c1=O,88.4% (active),
O=P(c1ccccc1)(c1ccccc1)C(O)c1ccco1 (centres undefined),-0.2% (inactive),
CCCOc1cccc(C(=O)O)c1,-5.1% (inactive),
CNC(=S)NNC(=O)Cc1ccc(OC)c(OC)c1,-18.7% (inactive),
Cc1ccc(NC(=O)CN2C(=O)S/C(=C/c3ccc(-c4cccc(C(=O)O)c4)o3)C2=O)cc1,62.3% (active),
CCOC(=O)C1CCN(C(=O)Nc2ccc3nc(-c4ccco4)c(-c4ccco4)nc3c2)CC1,83.1% (active),
CCOC(=O)C1=C(Cc2ccc(C)cc2)C(=O)c2ccccc2C1=O,36% (inactive),
